Rab9 promoter act – activators of Rab9 promoter | 2.8% of 320,000 active | Potency, µM (highest dose often 9.22 µM), for the others: at the top dose activation, negative = inhibition, hits mostly activators | Huh7 Rab9 promoter-luciferase reporter, luminescence, 24 h | AID 485297; further: % of control where 0% means no effect; nearly all actives have a fitted effect of over 60% in size
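Huh7 reporter line, Rab9 promoter upstream of luciferase. Compound exposure 24 h at 37 °C in reduced-serum medium with 10% FBS. Read-out: luminescence.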
NPC1 prom act – activates the NPC1 promoter. Huh7 NPC1 promoter luciferase reporter, 24 h. Potency, µM (highest dose often 9.22 µM), inactives show at the top dose activation, usual class: activators. 2.4% of 320,000 active. AID 485313; further: % of control where 0% means no effect; nearly all actives have a fitted effect of over 60% in size
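In 1536-well qHTS, Huh7 cells harboring an NPC1 promoter–luciferase construct received compound for 24 h; activation was quantified by luminescence following luciferase reagent addition.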
FLuc counter – firefly luciferase modulation, counter-screen for miR-21 project | purified FLuc, Km substrates, luminescence inhibition | 6.9% of 360,000 active | Potency, µM (top dose mostly 57.5 µM), for the others: at the highest dose activity change, negative = inhibition, actives largely listed as inhibitors | AID 588342 | P08659;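 further: plate controls were vehicle for no effect and reference inhibitor for full effect; nearly all actives have a fitted effect of over 55% in size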
Target sequence (P08659 whole entry, looked up): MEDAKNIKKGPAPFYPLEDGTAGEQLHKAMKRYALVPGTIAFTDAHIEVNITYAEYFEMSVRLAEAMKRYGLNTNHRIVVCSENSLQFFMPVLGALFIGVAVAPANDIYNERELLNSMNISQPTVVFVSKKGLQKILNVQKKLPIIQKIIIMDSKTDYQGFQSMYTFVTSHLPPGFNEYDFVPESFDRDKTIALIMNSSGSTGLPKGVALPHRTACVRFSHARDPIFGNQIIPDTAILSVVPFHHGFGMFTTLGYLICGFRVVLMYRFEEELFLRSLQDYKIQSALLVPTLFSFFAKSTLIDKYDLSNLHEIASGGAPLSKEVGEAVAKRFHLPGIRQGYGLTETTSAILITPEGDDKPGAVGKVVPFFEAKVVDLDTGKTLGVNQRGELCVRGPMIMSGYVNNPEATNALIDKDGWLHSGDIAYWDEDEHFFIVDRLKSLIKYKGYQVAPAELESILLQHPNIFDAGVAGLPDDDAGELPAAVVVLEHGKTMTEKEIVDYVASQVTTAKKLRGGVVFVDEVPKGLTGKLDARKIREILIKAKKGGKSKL
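Biochemical qHTS of compounds, final roughly 60 µM downward over six points, against 10 nM purified firefly luciferase using Km concentrations of substrates (10 uM D-luciferin, 10 uM ATP) in Tris acetate pH 7.5 buffer; luminescence output.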
ELG1 genotoxic – inducers of genotoxicity in HEK293T ELG1-luciferase cells; Potency, µM (doses to about 46 µM), for inactives: at the top dose activity change, positive = activation, hits mostly activators; HEK293T ELG1-luciferase reporter, luminescence, 16 h; AID 504466; 1.3% of 330,000 active; further: % of control where 0% means no effect; nearly all actives have a fitted effect of over 60% in size
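HEK293T cells expressing luciferase-tagged ELG1 were exposed to compound or DMSO vehicle for 16 hr at 37 °C and 5% CO2. Luciferase activity was then measured with ONE-Glo after 30 min at room temperature.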
SMN2 splice enh – increases expression of the SMN2 splice variant; HEK293 SMN2-luciferase splicing reporter, luminescence, 30-36 h; Potency, µM (titrated, usually from 46.1 µM), for the others: top-dose activity change, positive = activation, hits mostly activators; 2.8% of 210,000 active; further: % of control where 0% means no effect; nearly all actives have a fitted effect of over 55% in size
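HEK293 cells carry an SMN2 minigene-luciferase reporter in which exon 7 inclusion puts luciferase in frame. Cells were seeded at 2000 cells/well, attached for 10-12 hours, then exposed to compounds for 30-36 hours at 37C before ONE-Glo luminescence.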
Starred values were filed as active, the others as inactive; ? = inconclusive; nt = no result given; [ ] = another dose, or the depositor's remark. In the library only some 7.4% were active in any assay of this set; here they are far more common. The call rests on the fitted dose curve; in most records, active means well fitted curve in the direction sought with a large enough effect; inconclusive means small, poorly fitted or top-dose-only effect, or another doubt; inactive means no such curve, though single readings can be large; an effect the other way counts as inactive or inconclusive. Potency means the concentration at half of the fitted maximal effect.

SMILES	Rab9 promoter act	NPC1 prom act	FLuc counter	ELG1 genotoxic	SMN2 splice enh
Cc1cc(C)nc(SCC(CSc2nc(C)cc(C)n2)C(=O)O)n1	-6%	-7%	-4%	4%	nt
O=C(CCCOc1ccccc1)N1CCN(c2ccccc2)CC1	2.8µM*	3.5µM*	9.5µM*	9.2µM*	?
Cc1cc(C(=O)CSc2nc3ccc(Cl)cc3[nH]2)c(C)n1CC1CCCO1 (centres undefined)	-4%	-2%	?	-8%	-82%
COc1cccc(-c2cc(=O)c3cc(NC(C)=O)ccc3[nH]2)c1	2%	-9%	?	?	?
Cc1ccc(CSC2=Nc3ccccc3C3=NC(CCC(=O)N4CCN(c5ccccc5)CC4)C(=O)N23)cc1 (centres undefined)	nt	nt	-4%	nt	28%
O=C(/C=C/c1ccccc1Br)c1ccc2c(c1)OCO2	11%	17%	12µM*	21%	nt
CCOC(=O)c1c(C)oc2ccc(N(C(=O)Oc3ccccc3)S(=O)(=O)c3ccccc3)cc12	nt	nt	-1%	nt	-7%
COc1cccc(N2CCN(C(=O)c3ccc(C)c(NC(=O)c4nsc5ccccc45)c3)CC2)c1	nt	nt	-2%	nt	nt
O=C(N/N=C/c1cccs1)c1n[nH]c2c1CCC2	?	?	3.4µM*	?	5µM*
N#Cc1cc2ccccc2nc1SCc1ccccn1	2%	-1%	17µM*	7.3µM*	11µM*
CSCCC(NC(=O)C1CCC(C)CC1)C(=O)NCCN1CCC(C)CC1 (centres undefined)	3%	-2%	0%	-18%	-16%
O=C(c1ccccc1)N1c2nc(-c3ccco3)nn2C2(CCCCC2)[C@@H]2CCCC[C@@H]21	nt	nt	-5%	nt	nt
C[C@H]1Cc2c(COc3ccccc3)nc3c(c2CO1)CN(C(=O)NCCc1c[nH]c2ccccc12)CC3	nt	nt	nt	nt	-4%[9.22 µM]
O=C(OCC1CCCO1)c1ccc2c(c1)N(Cc1c(F)cccc1Cl)C(=O)c1ccccc1S2(=O)=O (centres undefined)	nt	nt	-7%	nt	nt
CC(=O)NNc1ncnc2c1cnn2-c1ccc(C)cc1	5%	-3%	?	?	nt
CCc1ccc(CN(C(=O)c2cc3ccccc3oc2=O)C2CCS(=O)(=O)C2)cc1 (centres undefined)	4µM*	2.8µM*	19µM*	?	18µM*
Cc1nc(/C(N)=N/OC(=O)c2ccccc2Cl)c(C(F)(F)F)o1	?	?	11µM*	?	nt
COc1ccc(C(=O)C(C)OC(=O)COc2ccccc2)cc1 (centres undefined)	nt	nt	nt	0%	nt
O=C(NCc1ccccc1)c1cccc(COc2cccc(Cl)c2)c1	?	?	-12%	1%	19%
O=C(N/N=C/c1ccc(Br)cc1)c1cc[n+]([O-])cc1	-2%	2%	?	1%	nt
COC(=O)CCn1c(C)cc(C(=O)COc2ccccc2C(N)=O)c1C	-13%	-20%	?	-16%	-32%
COc1cc(/C=C2\SC(=O)NC2=O)ccc1Oc1cnccn1	4%	-1%	-19%	15%	nt
CCC(=O)Nc1ccc(NC(=O)c2ccccc2)nc1	0.45µM*	1.3µM*	6µM*	?	4µM*
O=C(NNc1c2ccccc2nc2ccccc12)c1ccccc1O	-2%	5%	?	-7%	-15%
O=C(Cc1ccccc1F)Nc1nc(-c2cccs2)cs1	?	?	11µM*	?	-13%
SMILES	Rab9 promoter act	NPC1 prom act	FLuc counter	ELG1 genotoxic	SMN2 splice enh
CC(C)c1ccc(/C(C(=O)O)=C(\O)C(=O)O)cc1	nt	nt	nt	nt	-10%[9.22 µM]
CC(=O)Nc1ccc2nc(NC(=O)C(Cl)(Cl)Cl)sc2c1	26%	25%	15µM*	11%	nt
Cc1ccc(OCC(=O)Nc2ccccc2F)cc1C	?	22%	9.5µM*	10µM*	nt
O=C(COC(=O)/C=C/c1ccc2c(c1)OCO2)Nc1ccccc1	4%	-10%	21µM*	6%	0%
CC(=NC1CC1)C1=C(O)c2ccccc2C1=O	?	24%	17µM*	?	17%
C/C(=N\Nc1ncnc2sc(C)c(C)c12)c1ccccn1	8%	?	5.4µM*	?	nt
Cc1ccc(C)c(OCC(=O)Nc2cccc(C(=O)O)c2)c1C	?	?	11µM*	?	13µM*
C=CCNc1nc(Nc2ccccc2F)nc(OCC)n1	4µM*	4µM*	21µM*	19%	11µM*
CCOC(=O)/C(=N\Nc1ccc(OC)cc1)c1csc(Nc2ccccc2)n1	-3%	1%	9.5µM*	11%	2%
COc1cccc(CNC(=O)CCc2c(C)c3ccc(O)c(C)c3oc2=O)c1	nt	nt	3%	nt	-10%
O=C(Nc1ccc2[nH]ncc2c1)c1ccccc1Cl	3.5µM*	4µM*	9.5µM*	?	nt
Cn1c(=S)oc2ccccc21	-6%	-4%	-2%	-3%	nt
